Experimental data as given in PubChem BioAssay (NCI).
The panel holds about 83,000 compounds, 20% with a hit somewhere; the sample as a whole holds those more often.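 In brief: 96-well plates, 48 h treatment, single concentration, percent growth endpoint.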 Unmarked numbers belong to inactive results. The calls were made as follows: active = growth percent below 10; inactive = the rest.

The molecules below were run on HOP-62 NSCLC (assay: NCI-60 one-dose screen, 48 h (100 = growth as untreated, 0 = no growth, -100 = all killed)). Conditions: 10 µM.

Compared with `Cc1ccc(N)cc1[N+](=O)[O-]`, `Nc1ccc(N)c([N+](=O)[O-])c1` is higher in growth: 99.5% for the first, 111% for the second.

Compared with `CC(C)COC(=O)COC(=O)OCCOCCOC(=O)OCC(=O)OCC(C)C`, `CCCCOC(OCCCC)c1ccccc1` is higher in growth: 98.1% for the first, 117% for the second.

Going from `CC1(c2ccccc2)NC(=O)NC1=O` (centres undefined) to `O=c1[nH]c(O)c(/C=C2/C=Nc3ccccc32)[nH]1`, the growth falls from 111% to 99.4%.

First: O=[N+]([O-])c1ccc(CO)cc1
Second: COc1cccc(Sc2ccc([N+](=O)[O-])c3no[n+]([O-])c23)c1
The growth of the first is lower: 90.8% for the first, 103% for the second.

Going from `O=c1cc(-c2ccccc2)[nH]c2c1CCCC2` to `O=C(Nc1cc(-c2ccccc2)[nH]n1)c1ccc(Cl)cc1`, the growth rises from 28.8% to 88.3%.

Compared with `C=C1CC/C=C(\C)C(=O)C[C@@H]2[C@@H]1CC2(C)C`, `CC(=O)Nc1c(C)cc(C)cc1C` is lower in growth: 119% for the first, 109% for the second.

First: Brc1cnc2ccccc2c1
Second: Cc1ccc(O)c(C(=O)c2ccccc2)c1
The growth of the first is lower: 100% for the first, 114% for the second.

Compared with `C=CCNc1nnc(C)s1`, `C=CC[N+](C)(C)C` is higher in growth: 98.8% for the first, 107% for the second.

First: COc1ccc(/C(C#N)=C2C=C/C(=N/O)c3ccccc3\2)cc1
Second: COc1ccc(C(O)c2ccccc2)cc1 (centres undefined)
The growth of the first is lower: 35.3% for the first, 90.6% for the second.

First: Cc1cc(C)c(CC(=O)O)c(C)c1
Second: CC(=O)c1ccc(C)c(N)c1
The growth of the first is higher: 107% for the first, 99.6% for the second.

Compared with `CCOC(=O)c1cc(/C=C/c2ccc(Cl)cc2Cl)on1`, `CN1C(=O)CN2CCc3ccccc3C2c2cc(Cl)ccc21` (centres undefined) is lower in growth: 81% for the first, 79.8% for the second.

First: NC(=S)CN1CCOCC1
Second: CC(=O)OCC1CCCO1 (centres undefined)
The growth of the first is higher: 118% for the first, 95.1% for the second.

Going from `CNC(=S)NC(C)(C)C` to `CN(C)Cc1cc(C(C)(C)CC(C)(C)C)ccc1O`, the growth falls from 101% to 91.6%.

Going from `O=C(OCC(O)C1OC(c2ccccc2)OC(COC(=O)c2ccccc2)C1O)c1ccccc1` (centres undefined) to `CN(C)c1ccc(CNC(C(=O)c2ccccc2)c2ccccc2)cc1` (centres undefined), the growth falls from 99% to 75.5%.

Going from `O=C(NC1CCCCC1)OCc1c(COC(=O)NC2CCCCC2)c(-c2ccc(Cl)c(Cl)c2)n2c1CCC2` to `CC(C(=O)O)(C1CCCCC1)C1(O)CCCCC1` (centres undefined), the growth rises from 27.4% to 96.4%.

Compared with `CC(C)=C(NC(=O)c1ccccc1)C(=O)O`, `Oc1ccc(Cc2ccccc2)c2cccnc12` is lower in growth: 115% for the first, 18.3% for the second.

Compared with `Nc1ccc(N=Nc2ccc(S(=O)(=O)O)cc2)c2ccccc12`, `Cc1cc(C(O)(c2ccc(Nc3ccccc3)cc2)c2ccc(Nc3ccc(S(=O)(=O)O)cc3)cc2)ccc1N` (centres undefined) is lower in growth: 63.7% for the first, 53.5% for the second.

First: CN(C)c1ccc(C(c2ccc(O)cc2)c2ccc(N(C)C)cc2)cc1
Second: O=C1C[C@H](c2ccccc2)[C@H](c2ccccc2)C1
The growth of the first is higher: 99.7% for the first, 98.5% for the second.

Going from `COc1ccccc1C1OC2=Nc3cc(C)c(C)cc3NC2C1=O` (centres undefined) to `NC(=O)c1ccc(N=C(N)N=C(N)N)cc1`, the growth rises from 47.9% to 87.2%.

`C1CNC(C2=NCCN2)=N1` gave a growth of 99.4%.
